Laboratory results as given in PubChem BioAssay (NCI).
This is part of a sample that, as a whole, favours compounds with a hit. Of some 79,000 tested, about 15% had one in any assay. No stated cut-off is given here; in the data, active means growth inhibition above about 70%; inactive means the rest.

Experiments:
[1] = NCI Yeast Anticancer Drug Screen. Data for the rad50 strain (AID 155);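 further: 0% = growth of vehicle-only cultures of the same strain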; conditions: S. cerevisiae rad50 strain growth inhibition; at 50.0 µM; active compounds read high
In short: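 Compounds were tested on a yeast strain with an engineered DNA damage repair alteration; the reported value is growth inhibition normalised to vehicle treatment.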

[2] = NCI Yeast Anticancer Drug Screen. Data for the mec2-1 strain (AID 157); conditions: S. cerevisiae mec2-1 strain, at 50.0 µM, active compounds read high
In short: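 Using mec2-1 yeast: add compound, measure growth, express inhibition versus vehicle-treated cultures.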

[3] = NCI Yeast Anticancer Drug Screen. Data for the sgs1 mgt1 strain (AID 161);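 further: 0% = growth of cultures given vehicle only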; conditions: S. cerevisiae sgs1 mgt1 strain, at 50.0 µM, active compounds read high
In short: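 This yeast growth screen uses a strain with defined DNA-repair lesions; compound-treated growth is compared with vehicle-treated growth.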

[4] = NCI Yeast Anticancer Drug Screen. Data for the cln2 rad14 strain (AID 165);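 further: 0% = growth equal to vehicle treated cultures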; conditions: S. cerevisiae cln2 rad14 strain, at 50.0 µM, active compounds read high
In short: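 Yeast strain cln2 rad14, bearing defects in cell cycle control and DNA repair, serves as the test system; values reflect growth inhibition compared with vehicle.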

[5] = NCI Yeast Anticancer Drug Screen. Data for the bub3 strain (AID 167); conditions: S. cerevisiae bub3 mutant strain, at 50.0 µM, active compounds read high
In short: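 Growth of a checkpoint-deficient yeast mutant is measured after compound exposure. Values represent inhibition relative to vehicle.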

[6] = NCI Yeast Anticancer Drug Screen. Data for the mlh1 rad18 strain (AID 175); conditions: S. cerevisiae mlh1 rad18 strain growth inhibition; at 50.0 µM; active compounds read high
In short: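 Steps: expose repair-defective yeast to compound; measure growth; express inhibition against vehicle-treated controls.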

Measured: growth inhibition

Nc1ccc(Cl)cc1C(=O)N1CCN(c2ccc([N+](=O)[O-])cn2)CC1
inactive: [1] 33.5% | [2] 16.2% | [3] 51.4% | [4] 36.1% | [5] 42.9% | [6] 18.8%

COC(=O)C1c2ccccc2CC(=O)N1NC(=O)c1ccccc1 (configuration not stated)
inactive: [1] -7.7% | [2] -2.95% | [3] -17.1% | [4] 4.5% | [5] 3.65% | [6] 16.6%

CO/N=C1\CC(NC(=O)C(F)(F)F)c2ccsc21 (configuration not stated)
inactive: [1] 11.6% | [2] 6.9% | [3] 8% | [4] 13.3% | [5] -2.8% | [6] 38.9%

Cc1n[n+](Cc2ccccc2)c2sc(N)nn12
inactive: [1] 2.85% | [2] 6.25% | [3] -41.6% | [4] 20% | [5] 26.9% | [6] -26.1%

Cc1cc(=O)n2c(n1)sc1ccc3ccccc3c12
inactive: [1] 12% | [2] -11.8% | [3] 3.1% | [4] 12.8% | [5] -12.8% | [6] 33.9%

C[S+](C)N(c1ccccc1)C(C)(C)C
inactive: [1] -10.1% | [2] -8.2% | [3] -0.45% | [4] -17.4% | [5] -22.7% | [6] -6.1%

COc1cc2c(cc1OC)C1c3cc(OC)c(OC)cc3CC(=O)N1CC2 (configuration not stated)
inactive: [1] 17.6% | [2] 7.1% | [3] 38.5% | [4] 19.3% | [5] 24.5% | [6] 37.6%

CCCCCC[n+]1ccc(C(=O)c2ccccc2)cc1
inactive: [1] 34.9% | [2] -5.8% | [3] 19.9% | [4] 7.9% | [5] 0.45% | [6] 32.6%

CC(O)CC(=O)c1ccc(O)cc1 (configuration not stated)
inactive: [1] -42% | [2] -41% | [3] -30.2% | [4] 1.7% | [5] -49.5% | [6] -41.3%

O=C1CSC2=NC3=C(COC/C3=C\c3ccc(Br)cc3)C(c3ccc(Br)cc3)N12 (configuration not stated)
inactive: [1] 7.05% | [2] 14.3% | [3] 39.1% | [4] 18.9% | [5] 33.6% | [6] 33.1%

O=[N+]([O-])C1C=Nc2ccccc2N=C1
inactive: [1] 19.7% | [2] -16.6% | [3] 18.1% | [4] 21.4% | [5] 5% | [6] 19.6%

N#CC(=S)Nc1ccc(Cl)c(Cl)c1
inactive: [1] -4.8% | [2] 27.9% | [3] 22.6% | [4] -36% | [5] -1.95% | [6] 31.8%

Cc1ccc(C2C3CCC(=O)C=C3CN2C=O)cc1O (configuration not stated)
inactive: [1] 10.2% | [2] 8.4% | [3] -3.2% | [4] -44.6% | [5] -2.6% | [6] 12.8%

OC(c1ccccc1)(c1ccccc1)c1ccccc1CNc1ccccc1
inactive: [1] 45.5% | [2] 30.4% | [3] 26.2% | [4] 8% | [5] 19.8% | [6] 49.8%

COC(=O)CC(=O)/C(=C/C(C/C=C(\C(=O)CC(=O)OC)C(=O)OC)OC)C(=O)OC (configuration not stated)
inactive: [1] 40.1% | [2] 22.8% | [3] 8.9% | [4] 18.8% | [5] 3.85% | [6] 32.3%

Cc1cc(C)c(C#N)c(SC(C(=O)NC(C)(C)C)c2ccccc2)n1 (configuration not stated)
inactive: [1] 2.25% | [2] -16.8% | [3] 8.75% | [4] 18% | [5] -8.15% | [6] -14.3%

Cc1cc(N=Nc2ccccc2)c2cccnc2c1N
inactive: [1] -3.85% | [2] -4.2% | [3] -7.5% | [4] 11.6% | [5] -5.15% | [6] 14.7%

CC(=O)Oc1c(Cl)c(Cl)c(C#N)c(Cl)c1C#N
inactive: [1] 30.4% | [2] 1.7% | [3] 26.2% | [4] 10.8% | [5] 8.8% | [6] 26.1%

Nc1ccc(F)cc1
inactive: [1] -22.1% | [2] -1.5% | [3] -15.4% | [4] -19.6% | [5] -3.05% | [6] -31.9%

Cc1cc(C)c2[nH]c(=O)c(C)c(C)c2c1Br
inactive: [1] -0.5% | [2] 5.55% | [3] -7.2% | [4] -16.6% | [5] -1.3% | [6] -0.25%

CC(=O)NC1CCCCC1C1CCC([N+](=O)[O-])CC1 (configuration not stated)
inactive: [1] 12.6% | [2] -1.75% | [3] -12.5% | [4] 12.7% | [5] 6.9% | [6] 6.05%

COC(=O)/C=C/c1ccc(OC(C)=O)c(OC)c1
inactive: [1] -1.9% | [2] 3.55% | [3] -13.6% | [4] -19.1% | [5] 16.6% | [6] -4.9%

COCCNC(C)=O
inactive: [1] 13.8% | [2] 0.7% | [3] 12% | [4] -17.1% | [5] -11.2% | [6] 3.7%

O=C(CCc1ccccc1CO)NCCc1ccccc1
inactive: [1] 52% | [2] 20.9% | [3] -18.1% | [4] 7.8% | [5] -34.1% | [6] 3.85%

CC(Cl)C(=O)N(C)c1ccccc1 (configuration not stated)
inactive: [1] 3.6% | [2] -14.8% | [3] -2.9% | [4] -16% | [5] -14.8% | [6] -14.1%

CCOC(=O)NC(NC(=O)OCC)c1ccc(C(NC(=O)OCC)NC(=O)OCC)cc1
inactive: [1] 30.9% | [2] 13.2% | [3] 5.45% | [4] 5% | [5] 2.8% | [6] 7.9%

COc1ccc([N+](=O)[O-])cc1OC
inactive: [1] 29.9% | [2] -0.15% | [3] 33.1% | [4] 1.65% | [5] 0.45% | [6] 16.1%

Cc1cc(=O)[nH]c(NNC(C#N)c2ccccc2O)n1 (configuration not stated)
inactive: [1] -19.3% | [2] -27.9% | [3] -22.1% | [4] -12% | [5] 1.5% | [6] -34.8%

O=C1CS(=O)(=O)c2ccccc21
inactive: [1] -11.4% | [2] 1.5% | [3] 1.5% | [4] -13.3% | [5] -8.8% | [6] 22.2%

Fc1c(F)c(F)c(-c2nnc(-c3c(F)c(F)c(F)c(F)c3F)o2)c(F)c1F
inactive: [1] -2.45% | [2] 2.75% | [3] -8.75% | [4] -56.8% | [5] 9.3% | [6] 4.25%

CCC(=O)Oc1ccc(C(C)(C)C)cc1
inactive: [1] -5.85% | [2] -3.75% | [3] 1.95% | [4] -2.25% | [5] 11.1% | [6] 1.1%

CN1CC(C(N)=O)=CC(C(N)=O)C1 (configuration not stated)
inactive: [1] -5.25% | [2] -9.2% | [3] -8.15% | [4] -0.6% | [5] 9.25% | [6] 7.5%

CCOC(=O)Cn1c(=O)n(C)c(=O)c2[nH]cnc21
inactive: [1] 28.7% | [2] -27.1% | [3] 17.4% | [4] 15.1% | [5] 22.5% | [6] 28.5%

Clc1cc(Cl)c(SSc2cc(Cl)c(Cl)cc2Cl)cc1Cl
inactive: [1] -11.6% | [2] 1.15% | [3] -18.1% | [4] -71.5% | [5] 0.75% | [6] -22.6%

Cc1cc(Cl)nc2ccc([N+](=O)[O-])cc12
inactive: [1] 5.35% | [2] 6.3% | [3] -5.35% | [4] -18.1% | [5] 14.2% | [6] 5.5%

CCN(CC)/[N+]([O-])=N/O
inactive: [1] 26.6% | [2] -14.8% | [3] -2.35% | [4] -0.6% | [5] 15.8% | [6] 16.1%

O=C(C(=NC12CC3CC(CC(C3)C1)C2)NNc1ccc([N+](=O)[O-])cc1[N+](=O)[O-])C(Br)C(=O)c1ccccc1 (configuration not stated)
inactive: [1] 47.2% | [2] 45.9% | [3] 56.2% | [4] 3.25% | [5] 51.5% | [6] 39.9%

CC1(CO)CCCC1NCCNC1CCCC1(C)CO (configuration not stated)
inactive: [1] 8.6% | [2] -6.7% | [3] 3.35% | [4] 10.3% | [5] -27.9% | [6] 15.5%

O=S(=O)(/N=c1/ccc(NS(=O)(=O)c2ccccc2)cn1O)c1ccccc1
inactive: [1] 25.5% | [2] 3.8% | [3] 18.1% | [4] -23% | [5] 10.6% | [6] 14.6%

Cn1ccc2c(C(=O)c3ccccc3)cccc2c1=O
inactive: [1] 7.75% | [2] -5.7% | [3] -4.75% | [4] 9.7% | [5] 0.5% | [6] -10.5%

S=c1nn[nH]n1C1CCCCC1
inactive: [1] 8.05% | [2] -14.3% | [3] -1.8% | [4] 4.1% | [5] 0.85% | [6] 9.95%

O=C(O)Cc1cc(=O)[nH]n(-c2ccccc2)c1=O
inactive: [1] 14.2% | [2] 8.6% | [3] -1.3% | [4] 10% | [5] -4.65% | [6] 13.8%
